Data published in publication PMC7826789 (International Journal of Molecular Sciences, 2021).

Columns and labels:
Details in all cases: Compound Concentration (nM):1000
CSNK2A2 = test system: CSNK2A2
CTK = test system: T1, CTK
T1 construct: gene MATK

DAPK1 = test system: DAPK1
DAPK2 = test system: DAPK2
DAPK3 = test system: DAPK3
DCAMKL1 = test system: T2, DCAMKL1
T2 construct: gene DCLK1

DCAMKL2 = test system: T3, DCAMKL2
T3 construct: gene DCLK2

DCAMKL3 = test system: T4, DCAMKL3
T4 construct: gene DCLK3

DDR1 = test system: DDR1
DDR2 = test system: DDR2
DLK = test system: T5, DLK
T5 construct: gene MAP3K12

DMPK2 = test system: T6, DMPK2
T6 construct: gene CDC42BPG

DMPK = test system: DMPK
DRAK1 = test system: T7, DRAK1
T7 construct: gene STK17A

DRAK2 = test system: T8, DRAK2
T8 construct: gene STK17B

DYRK1A = test system: DYRK1A
DYRK1B = test system: DYRK1B
DYRK2 = test system: DYRK2
EGFR(E746-A750del) = test system: EGFR(E746-A750del)
EGFR(G719C) = test system: EGFR(G719C)
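Note: KINOMEscan scanMAX binding as percent activity remaining versus control; lower means stronger binding.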

| SMILES | Percent Control (CSNK2A2) [%] | Percent Control (CTK) [%] | Percent Control (DAPK1) [%] | Percent Control (DAPK2) [%] | Percent Control (DAPK3) [%] | Percent Control (DCAMKL1) [%] | Percent Control (DCAMKL2) [%] | Percent Control (DCAMKL3) [%] | Percent Control (DDR1) [%] | Percent Control (DDR2) [%] | Percent Control (DLK) [%] | Percent Control (DMPK2) [%] | Percent Control (DMPK) [%] | Percent Control (DRAK1) [%] | Percent Control (DRAK2) [%] | Percent Control (DYRK1A) [%] | Percent Control (DYRK1B) [%] | Percent Control (DYRK2) [%] | Percent Control (EGFR(E746-A750del)) [%] | Percent Control (EGFR(G719C)) [%] |
| --- | --- | --- | --- | --- | --- | --- | --- | --- | --- | --- | --- | --- | --- | --- | --- | --- | --- | --- | --- | --- |
| Cl.O=S1CCN(Cc2ccc(-c3ccc4ncnc(Nc5ccc(OCc6ccccc6)c(F)c5)c4c3)o2)CC1 [GW576924A] | 100 | 100 | 100 | 100 | 100 | 89 | 100 | 100 | 100 | 100 | 90 | 100 | 100 | 100 | 100 | 100 | 100 | 91 | 14 | 0 |
| Cl.O=C(Nc1ccc(Oc2ccc3[nH]c(NC(=O)c4ccccc4)nc3c2)cc1)Nc1cc(C(F)(F)F)ccc1F [GW709042A] | 72 | 100 | 100 | 100 | 100 | 92 | 96 | 100 | 0 | 16 | 77 | 86 | 100 | 100 | 100 | 100 | 100 | 97 | 94 | 71 |
| COc1ccc(COc2ccc(Cc3cnc(N)nc3N)cc2OC)cc1 [GW632580X] | 70 | 94 | 94 | 91 | 91 | 94 | 78 | 100 | 78 | 100 | 97 | 100 | 100 | 100 | 100 | 88 | 100 | 81 | 100 | 85 |
| COc1ccc2cc(-c3c(-c4ccncc4)nc(-c4ccc(S(C)(=O)=O)cc4C)n3C)ccc2c1 [SB-633825] | 79 | 62 | 96 | 88 | 82 | 71 | 85 | 89 | 2 | 58 | 84 | 41 | 100 | 93 | 79 | 77 | 100 | 70 | 57 | 66 |
| NS(=O)(=O)c1ccc(N/N=C2\C(=O)Nc3ccc(-c4cnco4)cc32)cc1 [GW276655] | 7 | 78 | 60 | 70 | 56 | 78 | 87 | 100 | 100 | 100 | 100 | 94 | 72 | 60 | 36 | 2.5 | 79 | 4 | 100 | 83 |
| COc1cc(C)c(N(C)C(=O)CN(C)C)cc1Nc1nc(Nc2cccc(F)c2C(N)=O)c2cc[nH]c2n1 [GSK2219385] | 81 | 100 | 85 | 73 | 71 | 78 | 100 | 100 | 78 | 100 | 80 | 99 | 84 | 88 | 83 | 60 | 100 | 100 | 100 | 98 |
| COc1cc(N2CCN(C(C)C)CC2)ccc1Nc1nc(Nc2ccc(F)cc2C(=O)NC[C@@H](O)CO)c2cc[nH]c2n1 [GSK1392956A] | 88 | 95 | 13 | 6.8 | 4.3 | 78 | 100 | 100 | 98 | 100 | 77 | 75 | 100 | 87 | 93 | 53 | 75 | 24 | 74 | 94 |
| COc1cc(C=NNc2ncnc3c2cnn3-c2ccccc2)ccc1O [GW513184X] | 5.6 | 100 | 100 | 100 | 100 | 90 | 100 | 100 | 100 | 100 | 96 | 100 | 100 | 83 | 71 | 53 | 66 | 28 | 26 | 58 |
| O=C(Nc1n[nH]c2nc(-c3ccc(O)cc3)c(Br)cc12)C1CC1 [SB-725317] | 85 | 100 | 55 | 34 | 34 | 89 | 100 | 3.5 | 98 | 100 | 100 | 100 | 23 | 100 | 95 | 24 | 7.4 | 6.6 | 91 | 100 |
| CC(C)COC(=O)c1ccc2c(c1)/C(=C/Nc1ccc(S(N)(=O)=O)cc1)C(=O)N2 [GW416981X] | 1.5 | 100 | 24 | 9.4 | 9.8 | 38 | 100 | 4.6 | 100 | 100 | 14 | 100 | 100 | 0.3 | 5.5 | 26 | 45 | 18 | 82 | 4.6 |
| CN1CCN(C(=O)c2ccc(NC(=O)Nc3ccc(N(C)c4ccnc(Nc5ccc(CS(C)(=O)=O)cc5)n4)cc3)cc2)CC1.Cl [GW830263A] | 63 | 100 | 95 | 100 | 100 | 97 | 79 | 100 | 0 | 0 | 30 | 64 | 100 | 100 | 100 | 62 | 91 | 75 | 87 | 95 |
